# Screens (PubChem)
# Marburg entry inh: qHTS for inhibitors of binding or entry into cells for Marburg Virus; Potency, µM (titrated, usually from 37.8 µM), for inactives: top-dose activity change, negative = inhibition, most hits filed as inhibitors; 300,000 tested, 1.8% active; Marburg virus pseudotyped entry inhibition, cell reporter; AID 540276, 2011; calls by dose curve; tested in HEK293 cells; further: potency means the concentration at half of the fitted maximal effect; on the % scale 0 is the no-effect control and ±100 the full control effect
# SARS PLpro yeast: qHTS of Yeast-based Assay for SARS-CoV PLP. 330,000 tested, 0.19% active. AID 485353, 2010. S. cerevisiae expressing SARS-CoV PLpro, growth rescue. Potency, µM (titrated, usually from 32.9 µM), for inactives: at the highest dose activity, positive = growth rescue, most hits filed as activators; calls by dose curve; further: potency means the concentration at half of the fitted maximal effect; 0% is about no effect; nearly all actives have a fitted effect of over 55% in size
# LASV entry inh: qHTS for Inhibitors of binding or entry into cells for Lassa Virus; Lassa virus pseudotype entry inhibition, cell reporter; Potency, µM (series often up to 37.9 µM), without a hit: at the highest dose activity change, negative = inhibition, actives largely listed as inhibitors; 300,000 tested, 1.2% active; calls by dose curve; tested in HEK293 cells; further: potency means the concentration at half of the fitted maximal effect; on the % scale 0 is the no-effect control and ±100 the full control effect; nearly all actives have a fitted effect of over 50% in size
# HCV inhibitor: qHTS Assay for Inhibitors of Hepatitis C Virus (HCV); Huh7.5.1 HCVcc-Cre infection, luciferase reporter, 44 h; Potency, µM (series often up to 41.8 µM), for inactives: top-dose activity change, negative = inhibition, usual class: inhibitors; 340,000 tested, 3.4% active; AID 651820, 2012; further: potency means the concentration at half of the fitted maximal effect; on the % scale 0 is the no-effect control and ±100 the full control effect
#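 Cells seeded at 1,000/well and cultured 4 h, then compounds added followed by HCVcc-Cre virus (~0.5 moi). After 44 h further culture, luciferase substrate was added, plates held 15 min at room temperature, and luminescence read for 15 sec.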
# HCMV antiviral: qHTS Assay for inhibitors of the human cytomegalovirus (HCMV). HFF cells, HCMV-luciferase reporter, 72 h; hits give low values. activity change, negative = inhibition, % at 57.5 µM. 410,000 tested, 4.5% active; in the data active means activity change below about -60%; inconclusive means no clear call, values can overlap the other calls; inactive means above about -39%; further: on the % scale 0 is the no-effect control and ±100 the full control effect
#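 Two-dose cell screen: HFF monolayers treated with compounds and infected with luciferase-expressing HCMV at 1 PFU/cell, 72 h at 37C, then lysed for luciferase measurement.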
# FMDV antiviral: High Throughput Screening for Foot and Mouth Disease Virus Antivirals; FMDV antiviral cell-based qHTS; Potency, µM (top dose mostly 57.9 µM), without a hit: at the highest dose activity change, negative = inhibition, hits mostly inhibitors; 410,000 tested, 1.2% active; AID 1159524, 2015; calls by dose curve; tested in HEK293T cells; further: read-out not given here; potency means the concentration at half of the fitted maximal effect; on the % scale 0 is the no-effect control and ±100 the full control effect; nearly all actives have a fitted effect of over 45% in size
# HCV inh confirm: qHTS Assay for Inhibitors of Hepatitis C Virus (HCV): Confirmation Assay for Cherry-picked Compounds; shares compounds with HCV inhibitor; HCVcc-Cre infectious virus cell assay, luciferase, inhibition; Potency, µM (titrated, usually from 41.8 µM), inactives show top-dose activity, negative = inhibition, hits mostly inhibitors; 640 tested, 78% active; further: potency means the concentration at half of the fitted maximal effect; nearly all actives have a fitted effect of over 80% in size
# HCV host tox: qHTS Assay for Inhibitors of Hepatitis C Virus (HCV): Cytotoxicity Counterscreen for Cherry-picked Compounds. 640 tested, 22% active. HCV host cell line cytotoxicity counterscreen. Potency, µM (doses to about 41.8 µM), for inactives: at the top dose activity change, negative = cytotoxicity, hits mostly inhibitors. shares compounds with HCV inhibitor;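 further: potency means the concentration at half of the fitted maximal effect; 44 h compound exposure; on the % scale 0 is the no-effect control and ±100 the full control effect; nearly all actives have a fitted effect of over 55% in size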
# The depositor's hits bear a star; u = inconclusive; x = no result given; [ ] = remark or other dose. In the library only some 8% were active in any assay of this set; here they are far more common. Unless noted, the call rests on the fitted dose curve; in most records, active means well fitted curve in the direction sought with a large enough effect; inconclusive means small, poorly fitted or top-dose-only effect, or another doubt; inactive means no such curve, though single readings can be large; an effect the other way counts as inactive or inconclusive.
SMILES,Marburg entry inh,SARS PLpro yeast,LASV entry inh,HCV inhibitor,HCMV antiviral,FMDV antiviral,HCV inh confirm,HCV host tox
O=[N+]([O-])c1cc2c(cc1[N+](=O)[O-])OCCOCCOCCOCCO2,-11%,-1%,-42%,6.3µM*,90,-18%,u,-15%
CCCC1=Nc2cc(C(=O)NCc3ccccc3)ccc2Sc2ccccc21,u,x,u,x,u,-10%,x,x
O=C1C[C@H](S(=O)(=O)c2ccccc2)[C@@H](/C=C/c2ccccc2)N1Cc1ccccc1,x,x,x,x,-4,x,x,x
COc1ccccc1NC(=O)c1[nH]c(C)c(C(C)=O)c1C,u,-12%,15%,-19%,73,-20%,x,x
CC1(C)SC(=S)N(/N=C/c2cccnc2)C1N(O)C(=O)NC1CCCCC1 (centres undefined),-15%,1%,0%,7.9µM*,1,67%,11µM*,-14%
COc1cc(C=O)c(Br)cc1OCc1ccc(C)cc1,u,-28%,6%,-21%,6,x,x,x
COc1ccc(CN2C(=O)C(C)Oc3ccccc32)cc1 (centres undefined),x,0%,x,13%,-13,-9%,x,x
COc1ccc(-c2sc3cc4c(cc3c2C#Cc2ccc(N)cc2)OCO4)cc1,x,3%,x,u,6,6%,x,x
COc1ccc(CN2CCC(N(CCc3ccccc3)Cc3ccccc3)CC2)c(OC)c1,u,3%,x,2.5µM*,-99*,18µM*,7µM*,u
CCOc1ccc2nc(SCC(=O)NCc3ccc4c(c3)OCO4)[nH]c2c1,9%,0%,-11%,4µM*,143,-19%,u,-17%
O=C(c1ccccc1)N1CCC(c2nc(-c3ccc(S(=O)(=O)NCC4CCCO4)cc3)no2)CC1 (centres undefined),u,9%,-14%,2.8µM*,-89*,x,3.5µM*,8.9µM*
